Records with an inconclusive call do not appear. The source made the active and inactive calls. Calls come from the whole dose curve; as a rule, active = well fitted curve in the direction sought with a large enough effect; inconclusive = small, poorly fitted or top-dose-only effect, or another doubt; inactive = no such curve, though single readings can be large; an effect the other way counts as inactive or inconclusive.
Assays:
[1] = Cellular Toxicity (caspase-3) Mesangial (AID 660); settings: mesangial cells, normalized: DMSO 0%, 100 µM tamoxifen 100%; at 91.7 µM (top of the series);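 note: cells exposed to compound for 16 h before the caspase read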
Outline: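 Human renal glomerular mesangial cells (1000/well) were treated with compounds for 16 h at 37 °C in complete medium, then caspase 3/7 activity was read by Caspase-Glo luminescence. Data were normalized to DMSO and 100 uM tamoxifen; AC50 from Hill fits.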

[2] = Cellular Toxicity (caspase-3) SK-N-SH (AID 661);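 note: 0% = DMSO basal and 100% = 10 µM staurosporine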
Outline: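 SK-N-SH human neuroblastoma cells (1500/well) were treated with compounds for 16 hr at 37 °C in complete medium; caspase 3/7 activity was read by Caspase-Glo luminescence. AC50 came from Hill fits of data normalized to DMSO and 10 uM staurosporine.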

[3] = Cellular Toxicity (caspase-3) H-4-II-E (AID 663); settings: H-4-II-E rat hepatoma, scaled: DMSO 0%, 100 µM tamoxifen 100%; at 92.2 µM (top of the series);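 note: cells exposed to compound for 16 hr before readout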
Outline: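 Apoptosis induction is scored as increased luminescence from caspase 3/7 substrate cleavage in rat hepatoma H-4-II-E cells exposed to compound for 16 hr. Activity is scaled between DMSO and 100 uM tamoxifen.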

[4] = Cellular Toxicity (caspase-3) Hek293 (AID 664); settings: HEK293 caspase-3 activation, DMSO = 0%, 100 µM tamoxifen = 100%; at 92.2 µM (top of the series);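 note: cells exposed to compound for 16 h at 37 °C before readout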
Outline: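 HEK293 cells were exposed to compounds in complete medium for 16 hr at 37 °C, then caspase-3/7 activity was read by Caspase-Glo 3/7 luminescence after 20 min at room temperature. Data normalized to DMSO and 100 uM tamoxifen; AC50 from Hill fits.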

[5] = Cellular Toxicity (caspase-3) N2a (AID 665);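 note: compound exposure lasted 16 h at 37 °C before readout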
Outline: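 Mouse N2a neuroblastoma cells (1500/well) were treated with compounds for 16 h at 37 °C, then caspase-3/7 activity was read by Caspase-Glo luminescence after 1 h at room temperature. Data were normalized to DMSO and 10 uM staurosporine; AC50 from Hill fits.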

[6] = Cellular Toxicity (caspase-3) Renal Proximal Tubule (AID 667); settings: Potency: caspase-3 activation;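 note: cells exposed to compound for 16 hours at 37 °C before detection; 0% = DMSO basal and 100% = 10 µM staurosporine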
Outline: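 In qHTS format, rat primary proximal tubule cells seeded at 1000 per well are exposed to compounds for 16 hours at 37 °C. An increase in Caspase-Glo 3/7 luminescence indicates caspase activation.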

[7] = biological target: Cytochrome P450 3A4 (Homo sapiens) (UniProt P08684); assay: qHTS Assay for Activators of Cytochrome P450 3A4 (AID 885); note: nearly all actives have a fitted effect of over 65% in size
Outline: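 Steps: enzyme/substrate mix dispensed; compound added, 10 min RT; NADPH regeneration solution added, 60 min RT; luciferin detection buffer stops reaction; 20 min later luminescence measured.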

[8] = Cell Viability - LYMP2-001 (AID 921);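 note: 0% = DMSO only and full inhibition = tetraoctylammonium bromide control wells; nearly all actives have a fitted effect of over 70% in size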
Outline: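 qHTS, 1536-well; lymphoblastoid cells, 24 hr compound, 37 C; ATP by CellTiter-Glo, 30 min RT; luminescence; Hill-fit AC50.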

[9] = MultiTox-Fluor Cytotoxicity Assay - LYMP1-001 - Dead Cells (AID 946)
Outline: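 Seed 2500 LYMP1-001 cells/well, incubate 5 hr at 37 C; add compound, 16 hr at 37 C; add MultiTox-Fluor reagent, 60 min RT; read dead-cell fluorescence Ex/Em=485/520. Normalize to DMSO and 15 uM tetraoctylammonium bromide.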

[10] = MultiTox-Fluor Cytotoxicity Assay - LYMP1-001 - Live Cells (AID 947);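 note: 0% = DMSO only and full inhibition = tetraoctylammonium bromide control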
[11] = Cell Viability - LYMP1-002 - Assay at 16 hr (AID 948);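 note: 0% = DMSO alone and full effect = 92 µM tetraoctylammonium bromide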
Outline: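 Acute cytotoxicity is scored as a concentration-dependent fall in intracellular ATP in a human lymphoblastoid line (LYMP1-002) after 16 hr compound exposure at 37 C, measured by luciferase luminescence.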

[12] = MultiTox-Fluor Cytotoxicity Assay - LYMP1-002 - Live Cells (AID 955); note: % is set by controls: 0 for no effect and ±100 for the full control effect
Outline: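 Human lymphoblastoid LYMP1-002 cells, 2500/well in complete medium, rested 5 hr at 37 C, then exposed to compounds for 16 hr at 37 C. Live-cell protease cleavage of GF-AFC read by fluorescence (Ex/Em 405/510) after 60 min at room temperature; AC50 from Hill fits.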

[13] = MultiTox-Fluor Cytotoxicity Assay - LYMP1-003 - Dead Cells (AID 961); note: nearly all actives have a fitted effect of over 70% in size
Outline: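 LYMP1-003 lymphoblastoid, 2500 cells/well, 5 hr settle then 16 hr cpd at 37 C; MultiTox-Fluor reagent 60 min RT; Ex/Em 485/520 dead-cell signal; norm. DMSO = 0%, 15 uM tetraoctylammonium bromide = 100%; Hill AC50.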

[14] = MultiTox-Fluor Cytotoxicity Assay - LYMP1-003 - Live Cells (AID 962);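 note: 0% = DMSO only and full loss = 92 µM tetraoctylammonium bromide; cytotoxic hits lower the live-cell protease signal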
Outline: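 LYMP1-003 human lymphoblastoid cells (2500/well) in complete medium were preincubated 5 hr at 37 C, then exposed to compounds for 16 hr at 37 C. Live-cell protease cleavage of GF-AFC read by fluorescence (Ex/Em 405/510); AC50 from Hill fits.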

[15] = Cell Viability - LYMP1-003 - Assay at 40 hr (AID 964); note: % is set by controls: 0 for no effect and ±100 for the full control effect; nearly all actives have a fitted effect of over 60% in size
Outline: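 Human lymphoblastoid LYMP1-003 cells, 2500/well in complete medium, rested 5 hr at 37 C, then exposed to compounds for 40 hr at 37 C. Viability read as intracellular ATP by CellTiter-Glo luminescence; AC50 from Hill fits of concentration-response data.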

[16] = Cell Viability - LYMP2-003 (AID 965);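 note: cells exposed to compounds for 24 h before reading; 0% = DMSO only and full effect = 92 µM tetraoctylammonium bromide; nearly all actives have a fitted effect of over 50% in size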
Outline: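 Acute cytotoxicity is scored as a concentration-dependent drop in intracellular ATP, measured by luciferase luminescence in human lymphoblastoid cells treated for 24 hours at 37 C. AC50 values derive from Hill-equation modelling.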

[17] = biological target: Cytochrome P450 3A4 (Homo sapiens) (UniProt P08684); assay: qHTS Assay for Inhibitors and Substrates of Cytochrome P450 3A4 (AID 884); note: % is set by controls: 0 for no effect and ±100 for the full control effect; nearly all actives have a fitted effect of over 50% in size
Outline: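 20 nM human CYP3A4 with 25 uM Luciferin-PPXE (at KM) in 200 mM KPO4, preincubated 10 min with compound; NADPH regeneration started a 60 min RT reaction. Luciferin detected by luminescence, normalized to 57 uM ketoconazole as full inhibition.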

[18] = MultiTox-Fluor Cytotoxicity Assay - LYMP1-002 - Dead Cells (AID 960); note: nearly all actives have a fitted effect of over 60% in size
Outline: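 Human lymphoblastoid cells (LYMP1-002), 2500/well in complete medium, were exposed to compounds for 16 hr at 37 C. Dead-cell protease activity was read as bis-AAF-R110 fluorescence (Ex/Em 485/520), normalized to DMSO and 15 uM tetraoctylammonium bromide; AC50 from Hill fits.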

[19] = Cell Viability - LYMP1-003 - Assay at 24 hr (AID 963);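 note: plate controls were DMSO only for no effect and tetraoctylammonium bromide positive control for full effect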
Outline: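 Human lymphoblastoid LYMP1-003 cells (2500/well) were rested 5 hr at 37 C, then exposed to compounds in complete medium for 24 hr at 37 C. Cellular ATP was quantified by CellTiter-Glo luminescence, and AC50 values came from Hill fits of concentration-response data.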

[20] = Cellular Toxicity (caspase-3) NIH 3T3 (AID 666);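 note: caspase signal read after 16 h compound exposure; 0% = DMSO basal and 100% = 100 µM tamoxifen stimulation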
Outline: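 Mouse NIH 3T3 fibroblasts (1000 cells/well) were treated with compound for 16 hr at 37°C in complete medium; caspase-3/7 activity was read by Caspase-Glo luminescence. Normalized to DMSO and 100 uM tamoxifen; AC50 from Hill fits.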

Chain of Cytochrome P450 3A4 (Homo sapiens) (P08684 whole entry, looked up): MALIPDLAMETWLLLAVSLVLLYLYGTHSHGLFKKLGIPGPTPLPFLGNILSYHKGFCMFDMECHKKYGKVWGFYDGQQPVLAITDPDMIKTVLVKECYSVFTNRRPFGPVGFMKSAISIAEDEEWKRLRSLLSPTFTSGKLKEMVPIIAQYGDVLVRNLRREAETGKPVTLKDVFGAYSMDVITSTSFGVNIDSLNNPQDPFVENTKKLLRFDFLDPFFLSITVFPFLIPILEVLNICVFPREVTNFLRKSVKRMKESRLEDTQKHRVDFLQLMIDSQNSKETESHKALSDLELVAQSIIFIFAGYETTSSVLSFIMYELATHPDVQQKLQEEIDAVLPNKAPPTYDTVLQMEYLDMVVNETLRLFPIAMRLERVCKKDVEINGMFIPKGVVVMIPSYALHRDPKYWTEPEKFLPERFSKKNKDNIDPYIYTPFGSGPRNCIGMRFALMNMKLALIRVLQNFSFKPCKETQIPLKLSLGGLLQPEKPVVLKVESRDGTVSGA

Nc1cc(Cl)c(N)c(Cl)c1
inactive: caspase-3 activation [1] -0.0656% | outcome [2] | caspase-3 activation [3] 1.21% | caspase-3 activation [4] -2.67% | outcome [5] | Potency [6] | outcome [7] | Potency [8] | outcome [9] | outcome [10] | outcome [11] | outcome [12] | Potency [13] | Potency [14] | Potency [15] | Potency [16]

O=C1OC(=O)c2cc([N+](=O)[O-])ccc21
inactive: caspase-3 activation [1] -0.00553% | outcome [2] | caspase-3 activation [3] -0.24% | caspase-3 activation [4] -0.39% | outcome [5] | Potency [6] | Potency [17] | Potency [8] | outcome [9] | outcome [10] | outcome [11] | outcome [12] | outcome [18] | Potency [13] | Potency [14] | Potency [15] | Potency [16]

CCC1CO1 (configuration not stated)
inactive: caspase-3 activation [1] 0.872% | outcome [2] | caspase-3 activation [3] 2.93% | caspase-3 activation [4] -0.425% | outcome [5] | Potency [6] | Potency [17] | Potency [8] | outcome [9] | outcome [10] | outcome [11] | outcome [12] | Potency [13] | Potency [19] | Potency [15] | Potency [16]

O=Cc1ccc(Cl)cc1
inactive: caspase-3 activation [1] 0.65% | outcome [2] | caspase-3 activation [3] 0.113% | caspase-3 activation [4] 2% | outcome [5] | Potency [6] | Potency [17] | Potency [8] | outcome [9] | outcome [10] | outcome [11] | outcome [12] | outcome [18] | Potency [13] | Potency [14] | Potency [19] | Potency [15] | Potency [16]

C[C@@H]1CC2(OC3C[C@@]4(C)C5=CC[C@H]6C(C)(C)C(O[C@@H]7OC[C@@H](O)[C@H](O)[C@H]7O)CC[C@@]67C[C@@]57CC[C@]4(C)C31)OC(O)C1(C)OC21 (some centres not stated)
inactive: caspase-3 activation [1] -0.636% | outcome [2] | caspase-3 activation [3] 1.92% | caspase-3 activation [4] 2.55% | outcome [5] | Potency [6] | outcome [7] | Potency [8] | outcome [9] | outcome [10] | outcome [11] | outcome [12] | Potency [13] | Potency [14] | Potency [19] | Potency [16]

C=CC(=O)OCCCC
inactive: caspase-3 activation [1] 0.429% | outcome [2] | caspase-3 activation [3] -0.465% | caspase-3 activation [4] 0.453% | outcome [5] | Potency [6] | Potency [17] | Potency [8] | outcome [11] | outcome [12] | outcome [18] | Potency [13] | Potency [14] | Potency [19] | Potency [15] | Potency [16]

Cc1cccc2cccnc12
inactive: caspase-3 activation [1] -0.268% | caspase-3 activation [3] 0.865% | caspase-3 activation [4] -1.22% | outcome [5] | outcome [20] | Potency [6] | Potency [17] | Potency [8] | outcome [9] | outcome [10] | outcome [11] | outcome [12] | outcome [18] | Potency [13] | Potency [14] | Potency [19] | Potency [15] | Potency [16]

From PubChem BioAssay (NCATS)
